Assay outcomes: PubChem BioAssay, National Center for Advancing Translational Sciences (NCATS)
Pf growth 96h: P. falciparum growth inhibition at 96 hour, primary screen for plastid delayed-death inhibitors | P. falciparum luciferase reporter growth, 96 h | Potency, µM (top dose mostly 28.7 µM), without a hit: top-dose activity change, negative = inhibition, actives largely listed as inhibitors | 320,000 compounds, 6.9% hits
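Compounds incubated with erythrocytes infected by luciferase-expressing P. falciparum (2% hematocrit, 0.05% parasitemia final) for 96 hours, 37 C in 5% CO2. Growth inhibition scored as decreased luciferase luminescence.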
Pf growth 48h: P. falciparum growth inhibition at 48 hours (one generation); AID 504832; P. falciparum luciferase growth in erythrocytes, 48 h; Potency, µM (doses to about 28.7 µM), for the others: top-dose activity change, negative = inhibition, usual class: inhibitors; 310,000 compounds, 5.9% hits
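Erythrocytes infected with P. falciparum carrying an integrated firefly luciferase reporter (2% hematocrit, 0.1% parasitemia final) were exposed to compounds in RPMI 1640 with 0.5% Albumax at 37 C, 5% CO2. Growth inhibition was scored as reduced luminescence.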
AMA1 RON2 block: disrupts binding of P. falciparum AMA1 to RON2; AlphaScreen AMA1-biotinylated RON2 peptide binding; Potency, µM (doses to about 58.2 µM), inactives show at the highest dose activity change, negative = inhibition, hits mostly inhibitors; 360,000 compounds, 0.2% hits; AID 720542;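 also: 0% = vehicle wells and -100% = peptide control; nearly all actives have a fitted effect of over 45% in size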
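AMA1 (3D7) with his tag at 25 nM final met compounds first, then biotinylated RON2 peptide at 25 nM; detection used donor plus acceptor beads, 10 µg/mL apiece, read by AlphaScreen after 30 min at room temperature.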
VACV Venus inh: vaccinia inhibition (Venus reporter); Vaccinia virus Venus reporter expression, fluorescence; Potency, µM (doses to about 36.5 µM), inactives show at the top dose activity change, negative = inhibition, most hits filed as inhibitors; 330,000 compounds, 0.46% hits; AID 720580; calls by dose curve; tested in A549 cells; also: nearly all actives have a fitted effect of over 30% in size
Vaccinia mCherry: inhibitors of vaccinia virus infection (mCherry reporter signal) | Vaccinia virus mCherry reporter infection, fluorescence | Potency, µM (series often up to 36.5 µM), inactives show at the top dose activity change, negative = inhibition, usual class: inhibitors | 310,000 compounds, 0.63% hits; calls by dose curve; tested in A549 cells; also: nearly all actives have a fitted effect of over 35% in size
* hit, by the source's call; i = inactive; u = inconclusive; x = no result given. Compounds with a hit are over-represented: about 8.7% of the library has one in this group of screens. Unless noted, calls follow the shape of the dose curve; as a rule, active = well fitted curve in the direction sought with a large enough effect; inconclusive = small, poorly fitted or top-dose-only effect, or another doubt; inactive = no such curve, though single readings can be large; an effect the other way counts as inactive or inconclusive. Unless noted, % is scaled to controls: 0 for no effect and ±100 for the full control effect; potency is read from the fitted curve at half-maximal effect.

SMILES | Pf growth 96h | Pf growth 48h | AMA1 RON2 block | VACV Venus inh | Vaccinia mCherry
CC1=C(N2CC2)C(=O)C(CO)=C(N2CC2)C1=O | x | x | 9% | 0.35µM* | 0.35µM*
Cc1c(C(=O)N2CCN(c3ncccn3)CC2)oc2c(Cl)cccc12 | -20% | u | -6% | -21% | -2%
COC(=O)c1cc(S(=O)(=O)N2CCN(c3cccc(OC)c3)CC2)cn1C | -3% | 11% | 1% | -8% | i
COC(=O)c1c(NC(=O)CN2CCN(c3ccccc3OC)CC2)c2c(C)cccc2n1C | -18% | x | x | x | x
CCn1c(SCC(=O)N2CCCc3ccccc32)nnc1-c1c[nH]c2ccccc12 | 7% | u | -8% | -26% | x
CN=C1C=CC(=C(c2ccc(N(C)C)cc2)c2ccc(N(C)C)cc2)C=C1 | 1.1µM* | 0.21µM* | x | x | x
Cc1ccc(N2C(=O)[C@@H]3[C@H](C2=O)C2c4ccccc4C=CN2[C@@H]3C(=O)c2ccco2)cc1 (some centres undefined) | -6% | u | 0% | 14% | x
Cc1cc(NC(=O)Cn2c(=O)c3c(ncn3CCC(C)C)n(Cc3ccccc3)c2=O)no1 | 6% | 3.3µM* | -6% | x | x
Cc1cccc(N2CCN(C(=O)Cn3ncc4c3-c3ccccc3OC4)CC2)c1C | x | x | x | -12% | -27%
O=C(c1cc(-c2ccccc2Cl)nc2ccccc12)N1CCN(c2ccccc2O)CC1 | 4.1µM* | 9.3µM* | -11% | u | u
Cc1cc(C)cc(N2C(=O)CSC23C(=O)N(CC(=O)Nc2ccc(F)cc2F)c2ccccc23)c1 (centres undefined) | x | x | x | -5% | -7%
COCc1c(C(=O)N2CCN(C3CCCCC3)CC2)cnn1-c1ncc(C)c(-c2cccs2)n1 | x | x | x | -11% | -2%
COc1cc2c(cc1N)-c1ccc(N)cc1C2 | x | x | 4µM* | -11% | i
Cc1ccc(S(=O)(=O)c2nc(-c3ccccc3)oc2NCc2cccnc2)cc1 | u | u | -1% | u | x
CCCCC(=O)N(c1ccc(C(=O)O)cc1)c1nc(-c2ccc(Cl)cc2)c(CC)s1 | u | 2.3µM* | 5% | x | x
Cc1ccc(CNc2ccc(S(=O)(=O)N3CCOCC3)cc2[N+](=O)[O-])cc1 | 10µM* | 1% | -27% | u | -12%
C=CCOc1cccc(C2c3c(oc4ccc(F)cc4c3=O)C(=O)N2CCCN2CCOCC2)c1 (centres undefined) | 6% | 12µM* | 0% | -7% | -12%
O=C(CN1C(=O)C2CCCCN2c2ccc(C(=O)N3CCCC3)cc21)NCc1cccc(Cl)c1 (centres undefined) | x | x | x | -5% | -7%
CN(C)c1ncc([N+](=O)[O-])cc1C(F)(F)F | 38% | 0.74µM* | -20% | -12% | -16%
N#Cc1c(NC(=O)CSc2ncn[nH]2)sc2c1CCCCC2 | x | 9.3µM* | 29% | u | u
COc1cccc(C(=O)N2CCN(C(=O)C3CC3)CC2)c1 | 12µM* | 10% | -2% | 17% | i
COc1ccccc1NC(=S)NNC(=O)c1nn(C)cc1Cl | 6.6µM* | u | 0% | -3% | -5%
C=CCn1c(SCC2=C(C(=O)OCC)C(C)NC(=O)N2)nnc1C1CCCCC1 (centres undefined) | 3% | 12µM* | 31% | x | x
CCOC(=O)N1CCN(C(=O)CN2C(=O)CC(C)(C)S(=O)(=O)c3ccccc32)CC1 | 3.3µM* | x | 7% | -6% | -18%
O=C(CCCN1C(=O)/C(=C/c2ccc(F)cc2)SC1=S)NCCCn1ccnc1 | 9.3µM* | u | 15% | 232% | 33%
Cc1ccccc1N=C1SC(CC(=O)Nc2ccc3ccccc3c2)C(=O)N1Cc1ccccn1 (centres undefined) | 3.7µM* | 1.2µM* | -1% | u | -27%
CCCCC(CC)COC(=O)c1ccccc1C(=O)OCC(CC)CCCC (centres undefined) | -1% | u | 16% | -18% | i
CCOC(=O)c1c(-c2ccc(C)cc2)csc1NC(=O)c1cc(=O)c2cc(C)cc(C)c2o1 | x | x | x | -4% | 0%
COc1ccc(/C=N/NC(=O)c2ccc(CN3C(=O)c4cccc5cccc3c45)cc2)cc1O | -4% | u | 36% | x | x
Cc1ccc(-c2cc(C(=O)N3CCN(c4ccccc4O)CC3)c3ccccc3n2)cc1 | u | 3.3µM* | -7% | -21% | -3%
